Six1-Eya2 blk: qHTS Assay for Inhibitors of the Six1/Eya2 Interaction; AlphaScreen GST-Six1/His-Eya2 binding, biochemical; hits give low values; hit rate 0.56% among 360,000; activity change, % (no concentration beside the values); Homeobox protein SIX1 (Homo sapiens) + Protein phosphatase EYA2 (Homo sapiens), …; in the data active = activity change below about -65%; inconclusive = mostly about -30% to -63%; note: % is set by controls: 0 for no effect and ±100 for the full control effect
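Six1/Eya2 binding was read as AlphaScreen signal after compounds were pinned into GST-Six1 plus His-tagged Eya2 (5X stock 250/500 nM) in pH 8.0 Tris/NaCl/TCEP buffer, beads added, then incubated 1 h, 37 C, dark.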
G9a inh: qHTS Assay for Inhibitors of Histone Lysine Methyltransferase G9a. G9a H3K9 monomethylation, AlphaScreen, 2 h. Potency, µM (doses to about 102 µM), for the others: at the top dose activity, negative = inhibition, usual class: inhibitors. hit rate 8.8% among 350,000; note: potency is the fitted concentration of half-maximal effect; % is set by controls: 0 for no effect and ±100 for the full control effect; nearly all actives have a fitted effect of over 75% in size
Target sequence (Q96KQ7 913-1193 limits assumed): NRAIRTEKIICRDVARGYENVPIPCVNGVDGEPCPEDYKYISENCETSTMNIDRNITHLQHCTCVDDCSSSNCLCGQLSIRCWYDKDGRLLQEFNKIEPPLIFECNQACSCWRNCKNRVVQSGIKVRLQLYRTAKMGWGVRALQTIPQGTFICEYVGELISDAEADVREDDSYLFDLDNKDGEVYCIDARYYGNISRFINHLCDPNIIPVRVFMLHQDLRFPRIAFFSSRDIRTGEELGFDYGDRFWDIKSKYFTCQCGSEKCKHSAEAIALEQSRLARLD
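Enzyme 20 nM + cpd, 15 min RT; add b-H3K9 pep 500 nM / SAM 20 uM; 2 h RT; anti-H3K9me1 Ab 0.5 ug/mL + SA donor / anti-rabbit acceptor beads 20 ug/mL each, 10 min; AlphaScreen read.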
HP1b chromo inh: HTS for Inhibitors of HP1-beta Chromodomain Interactions with Methylated Histone Tails; AlphaScreen HP1-beta / biotin-H3K9me3 peptide binding; hit rate 0.56% among 390,000; Chromobox protein homolog 1 (Homo sapiens), P83916; Potency, µM (titrated, usually from 114 µM), for inactives: at the top dose activity change, negative = inhibition, usual class: inhibitors; note: potency is the fitted concentration of half-maximal effect; nearly all actives have a fitted effect of over 70% in size
Target sequence (P83916 whole entry, looked up): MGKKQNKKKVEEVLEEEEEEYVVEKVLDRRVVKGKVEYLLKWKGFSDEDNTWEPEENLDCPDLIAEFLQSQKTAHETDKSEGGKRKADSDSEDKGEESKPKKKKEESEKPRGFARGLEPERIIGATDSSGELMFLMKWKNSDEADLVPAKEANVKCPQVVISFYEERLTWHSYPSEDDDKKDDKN
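Compound inhibition of the preformed complex between 50 nM HP1-beta and 50 nM biotinylated H3K9me3 peptide was read by AlphaScreen. Buffer was PBS pH 7.4 with 0.01% Tween-20. Incubations ran 30 min at room temperature, with 10 ug/mL donor/acceptor beads.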
CtBP-E1A blk: qHTS Assay for Inhibitors of the CtBP/E1A Interaction; AlphaScreen GST-E1A/His-CtBP binding, 1536-well; hits give low values; activity change, % (no concentration beside the values); hit rate 0.49% among 340,000; AID 651724, 2012; in the data active = activity change below about -65%; inconclusive = mostly about -30% to -63%; note: % is set by controls: 0 for no effect and ±100 for the full control effect
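GST-E1A and His-tagged CtBP (125 nM each as 5X stock) were preincubated with pin-transferred compound for 2 h at 37 °C in the dark, then glutathione donor and nickel acceptor beads were added for 1 h before AlphaScreen reading.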
BAZ2B block: qHTS Assay for Inhibitors of BAZ2B | Bromodomain adjacent to zinc finger domain protein 2B (Homo sapiens), Q9UIF8 | AlphaScreen BAZ2B-H3K14Ac peptide displacement | Potency, µM (titrated, usually from 114 µM), for inactives: top-dose activity change, negative = inhibition, usual class: inhibitors | hit rate 4.4% among 360,000 | AID 504333, 2011; note: potency is the fitted concentration of half-maximal effect; % is set by controls: 0 for no effect and ±100 for the full control effect; nearly all actives have a fitted effect of over 60% in size
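Multi-concentration screen (max 110 uM) measuring displacement of acetylated histone H3 peptide from BAZ2B by AlphaScreen, using 50 nM protein, 50 nM peptide and 10 ug/mL streptavidin donor plus Ni-chelate acceptor beads.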
JMJD2A Tudor inh: qHTS Assay for Inhibitors of JMJD2A-Tudor Domain; Potency, µM (highest dose often 114 µM), for inactives: at the top dose activity change, negative = inhibition, actives largely listed as inhibitors; Lysine-specific demethylase 4A (Homo sapiens), O75164; AlphaScreen JMJD2A-Tudor / H3K4me3 peptide binding; hit rate 4.4% among 390,000; note: potency is the fitted concentration of half-maximal effect; % is set by controls: 0 for no effect and ±100 for the full control effect; nearly all actives have a fitted effect of over 50% in size
The depositor's hits bear a star; ? = inconclusive; / = no result shown; [ ] = dose if it differs, or a comment. Compounds with a hit are over-represented: about 10% of the library has one in this group of screens. Unless noted, calls come from the whole dose curve; as a rule, active = well fitted inhibition curve with a large enough effect; inconclusive = small, poorly fitted or top-dose-only effect; inactive = no such curve, though single readings can be large or run the other way.

SMILES	Six1-Eya2 blk	G9a inh	HP1b chromo inh	CtBP-E1A blk	BAZ2B block	JMJD2A Tudor inh
COc1ccc(Cc2n[nH]c(=S)o2)cc1	3.1	/	25.6%	-4.5	-3.5%	31.6µM*
COc1ccccc1CNC(=O)C(=O)c1cn(CC(=O)N2CCOCC2)c2ccccc12	7.4	/	46.4%	22.2	-10.7%	-17.9%
Cc1ccccc1Nc1c(-c2ccc(N3CCOCC3)cc2)nc2ncccn12	5.9	20.3%[59 µM]	23.5%	12.9	?	-12.3%
O=C(CSc1nnc(-c2ccncc2)s1)Nc1ccc(Cl)c(C(=O)O)c1	-22.2	50.1µM*	-1.9%	-16.5	?	-18.3%
CCOC(=O)c1c(C)[nH]c(C)c1S(=O)(=O)NCC(=O)NCc1cccc(Br)c1	/	-0.9%[59 µM]	14.4%	/	-18.9%	-17.9%
COC(=O)c1cc2oc3ccccc3c2n1CC(=O)Nc1ccc(F)c(Cl)c1	/	-4.2%[59 µM]	21.1%	/	-2.9%	-5.5%
O=C(CCn1c(=O)c2sccc2n(CC(=O)Nc2ccccc2)c1=O)NCc1ccccc1Cl	/	-7.0%[59 µM]	27.2%	/	-11.8%	4.8%
N=c1c2c(ncn1-c1ccccc1)Oc1ccc3ccccc3c1C2c1ccc2c(c1)CCO2 (centres undefined)	/	/	/	/	/	35.5µM*
O=C(O)CC1CC(c2ccccc2)=NO1 (centres undefined)	/	-4.2%[59 µM]	/	/	/	/
COc1cccc(-c2nnc(SCC(=O)NCc3ccc4c(c3)OCO4)n2Cc2ccco2)c1	-10.1	44.7µM*	24.7%	-4.3	?	-11.5%
CN(C)CCCN(C(=O)c1ccco1)c1nc2ccc(Cl)cc2s1	-9.9	?	19.4%	-7.1	?	-16.2%
COCCSc1ccccc1C(=O)Nc1ccc2c(c1)OCCO2	-0.1	3.55µM*	58.8%	0.8	2.2%	2.3%
CCOC(=O)CC1C(=O)NCCN1C(=O)c1cc2c(=O)n3ccccc3nc2s1 (centres undefined)	/	89.1µM*	/	/	5.3%	/
NC(=O)c1c(NC(=O)CSc2nnc(-c3ccco3)n2-c2ccccc2)sc2c1CCC2	-16.4	?	?	-12.5	50.1µM*	?
COCCNC(=O)c1ccc(Cn2c(=S)[nH]c3cc4c(cc3c2=O)OCO4)cc1	6.7	?	38.3%	3.2	-28.8%	28.2µM*
Cc1c(C(=O)Nc2cccc(F)c2)oc2c1-c1nn(Cc3c(F)cccc3Cl)cc1CC2	/	17.9%[59 µM]	64.6%	/	33.4%	-17.8%
CCC(=O)Nc1nc(C)c(-c2csc(Nc3ccc(C(=O)O)cc3)n2)s1	-21.3	50.1µM*	20.5%	-13.3	-16.2%	-24.2%
COc1ccc(C)cc1NC(=O)NC1CCN(Cc2ccccc2)CC1	1.7	14.1µM*	6.2%	-0.1	5.2%	-24.7%
CC(C)C[C@@H](CN)NC(=O)c1nc[nH]c1C(=O)N[C@@H](C)C(=O)CNC[C@H](C)NC(=O)c1nc[nH]c1C(=O)N[C@@H](CC(=O)O)C(=O)O	-9.5	/	44.5%	-10.9	/	56.2µM*
CCOc1cccc(C2C(C(=O)c3ccc(C)o3)=C(O)C(=O)N2c2nccs2)c1 (centres undefined)	-3.4	6.31µM*	20.9%	-0.5	?	?
Cc1cc(NCCCn2ccnc2)n2nc(-c3ccc(F)cc3)cc2n1	-13.1	-47.1%[12.7 µM]	19.1%	10.8	?	-27.6%
